Measurements: PubChem BioAssay (Tox21)
Several values for one entry are separate records, joined by “and”; a condition that tells them apart may be missing. Identical values can stand only once. A number with no mark means an inactive call. Calls follow the shape of the full dose curve.

What follows are molecules tested against Muscarinic acetylcholine receptor M1 (Homo sapiens) (UniProt P11229) (assay: Cholinergic receptor muscarinic 1 (CHRM1) small molecule agonists, cell-based qHTS assay (AID 1963589; also: nearly all actives have a fitted effect of over 35% in size)). Settings: CHRM1-CHO cells, agonist mode, calcium flux fluorescence; series mostly up to 76.8 µM; activation: at the top concentration.
From the text: National Center for Advancing Translational Sciences [NCATS]
Division of Preclinical Innovation [DPI]
U.S. Environmental Protection Agency [EPA]
National Institutes of Environmental Health Sciences [NIEHS]
National Toxicology Program [NTP]
U.S. Food and Drug Administration [FDA]
The CHRM1 is a muscarinic receptor. This receptor plays a crucial role in learning and memory processes and has long been identified as a promising therapeutic target for the improvement of cognitive decline in Alzheimer's disease (AD). The CHRM1-CHO cell line stably expressing human muscarinic acetylcholine receptor M1 (CHRM1) can be used for screening agonists and antagonists of interactions between CHRM1 and its ligands. The CHRM1-CHO Calcium Flux Assay is a homogeneous fluorescence-based assay for detecting the intracellular calcium level using FDSS kinetic plate reader system.
CHRM1-CHO cells were dispensed at 1000 cells/3uL/well in 1536-well black-clear bottom plates using a Multidrop Dispenser. After the assay plates were incubated at a 37 C/5% CO2 incubator for 18 h, 3 uL of Dye Loading Buffer was transferred to the assay plate by a Flying Reagent Dispenser. The assay plates were incubated at 37 C for 1h. For agonist mode, 23 nL of compounds dissolved in DMSO, positive controls or DMSO only was transferred to the assay plate by a pin tool. […] Each test compound was measured at 15 concentrations in three independent runs.
% is scaled to controls: 0 for no effect and ±100 for the full control effect.

Chain of Muscarinic acetylcholine receptor M1 (Homo sapiens) (P11229 whole entry, looked up): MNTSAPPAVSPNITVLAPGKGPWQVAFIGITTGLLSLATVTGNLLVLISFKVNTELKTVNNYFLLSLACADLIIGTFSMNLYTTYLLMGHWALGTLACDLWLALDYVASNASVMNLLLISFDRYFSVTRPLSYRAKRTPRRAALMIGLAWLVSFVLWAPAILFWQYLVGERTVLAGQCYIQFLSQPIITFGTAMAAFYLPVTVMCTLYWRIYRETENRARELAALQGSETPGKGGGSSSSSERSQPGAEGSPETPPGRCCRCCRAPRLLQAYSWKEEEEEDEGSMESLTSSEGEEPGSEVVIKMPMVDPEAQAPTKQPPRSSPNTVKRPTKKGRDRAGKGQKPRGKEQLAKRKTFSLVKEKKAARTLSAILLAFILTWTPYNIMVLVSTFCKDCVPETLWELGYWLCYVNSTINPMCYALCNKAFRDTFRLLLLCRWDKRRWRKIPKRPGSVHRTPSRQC

| Structure (SMILES) | activation |
| --- | --- |
| COC(=O)CC(C)CCC=C(C)C (stereo not given) | 0.255% |
| CC(=O)O[Si](C)(OC(C)=O)OC(C)=O | 1.37% |
| CC1=C(C(=O)O)N2C(=O)[C@@H](NC(=O)[C@H](N)C3=CCC=CC3)[C@H]2SC1 | -0.163% [at 35.3 µM] |
| COC(=O)CSc1cc(N=c2sc(=O)n3n2CCCC3)c(F)cc1Cl | -0.186% |
| CCN(CC)CC1CCCCN1CC(=O)N1c2ccccc2C(=O)Nc2cccnc21 (stereo not given) | -0.196% [at 35.3 µM] |
| OCCN1CCN(CC/C=C2/c3ccccc3Sc3ccc(C(F)(F)F)cc32)CC1 | 11.5% [at 35.3 µM] |
| CCSCC | -0.0099% |
| O=C1c2ccccc2C(=O)c2c(O)c(O)cc(O)c21 | 3.99% |
| Cc1ccccc1Br | -1.51% |
| Cc1c[nH]c(=O)[nH]c1=O | -0.108% |
| CC(C)=CCC[C@](C)(O)[C@@H]1CC=C(C)CC1 | 8.15% |
| CCN(CC)CCCC(C)Nc1ccnc2cc(Cl)ccc12 (stereo not given) | -0.78% [at 6.97 µM] and -0.406% [at 15.8 µM] |
| Nc1ccc(N=Nc2ccc(N)cc2)cc1 | 0.0083% [at 35.3 µM] |
| CC(C)CCCCCOC(=O)CCCCC(=O)OCCCCCC(C)C | 0.903% |
| CC1=C(O)C(=O)CO1 | 0.437% |
| C=CCOCC(O)CS(=O)(=O)O (stereo not given) | -0.279% |
| c1ccc2c(c1)CCCC2C1=NCCN1 (stereo not given) | -0.322% [at 35.3 µM] |
| CN(C)c1ccc(C2(c3ccc(N(C)C)cc3)OC(=O)c3cc(N(C)C)ccc32)cc1 | -0.493% |
| N#Cc1ccccc1O | -0.156% |
| N[C@@H](C(=O)N[C@@H]1C(=O)N2C(C(=O)O)=C(Cl)CS[C@H]12)c1ccccc1 | -0.906% [at 6.97 µM] |

| Structure (SMILES) | activation |
| --- | --- |
| CCc1cccc(N(C)C(N)=Nc2cccc3ccccc23)c1 | 0.0343% [at 35.3 µM] |
| CCOC(=O)CC(C)C | 0.325% |
| CC[N+](C)(CC)CC | 0.0774% |
| CCCCCSCCCCC | 0.0338% |
| CC(=O)N(CC(O)CO)c1c(I)c(C(=O)NCCO)c(I)c(C(=O)NCC(O)CO)c1I (stereo not given) | -0.494% [at 35.3 µM] |
| CC(C(O)c1ccccc1)N(C)CCOC(c1ccccc1)c1ccccc1 (stereo not given) | 8.77% [at 35.3 µM] |
| CC(=O)c1ccccc1[N+](=O)[O-] | -0.608% |
| Cc1ccc(O)c(O)c1 | 4.86% |
| Cc1cccc(Nc2ccccc2)c1 | 8.11% |
| c1cc(OCC2CO2)cc(OCC2CO2)c1 (stereo not given) | 5.11% |
| CC(=O)NC1(c2cccc(F)c2)CCN(CC[C@@]2(c3ccc(Cl)c(Cl)c3)CN(c3ccccc3)C(=O)CO2)CC1 | 9.34% |
| O[Si](c1ccccc1)(c1ccccc1)c1ccccc1 | -1.39% |
| COc1nc(N)nc2c1ncn2[C@@H]1O[C@H](CO)[C@@H](O)[C@@H]1O | -0.0385% [at 35.3 µM] |
| CC(=O)c1ccc(OCC(=O)N2CCCCC2)cc1 | 6.61% [at 35.3 µM] |
| CC(C)CCOCc1ccccc1 | 0.0082% |
| CCCCC/C=C\C=C\C(=O)OCC | 13% |
| CC1=C(Br)C(=O)C(Br)=C/C1=C(/c1ccccc1S(=O)(=O)O)c1cc(Br)c(O)c(Br)c1C | -0.205% [at 35.3 µM] |
| O=C1Cc2ccccc2C1 | 0.0259% |
| CCOC(=O)c1ccccc1C(=C1C=C(Br)C(=O)C(Br)=C1)c1cc(Br)c(O)c(Br)c1 | 9.89% [at 35.3 µM] |
| Cc1nc(Nc2ncc(C(=O)Nc3c(C)cccc3Cl)s2)cc(N2CCN(CCO)CC2)n1 | -0.0223% [at 35.3 µM] |
